Experiment [1] is described as follows: hit retest on RPL19A-GFP reporter strain – cell-based, S. cerevisiae, flow cytometry, cherry picks, mother/daughter gates, confirmation (AID 2270;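 active = GFP response below 50% of the DMSO control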). To be noted: 3 h, at 10 µM, stronger effect = lower value, 100 = same GFP as DMSO wells. On the technique in general: Flow cytometry measures light scatter and fluorescence of single cells or particles in a stream.
Experiment [2] in a line: yeast TOR pathway reporter LAP4-GFP change – cell-based, cherry picks, flow cytometry, mother/daughter gates, confirmation (AID 2271;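 active = GFP response above 150% of the DMSO control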;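 also: ratio of sample to DMSO plate mean so 100% equals DMSO level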). To be noted: S. cerevisiae LAP4-GFP strain, 3 h, at 10 µM, stronger effect = higher value, 100 means same as DMSO control.
The nature of experiment [3]: TOR pathway reporter MEP2-GFP, retest of hits – S. cerevisiae, flow cytometry GFP, cherry picks, confirmation (AID 2272;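 active = GFP response above 150% of the DMSO control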;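 also: ratio of well signal to plate DMSO mean so 100% equals DMSO level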). Conditions: S. cerevisiae MEP2-GFP strain, 3 h, at 10 µM, stronger effect = higher value.
Experiment [4] can be described thus: yeast AGP1-GFP fluorescence change, single-dose – cell-based, flow cytometry, S. cerevisiae, cherry picks, confirmation (AID 2273).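 Also: median GFP channel fluorescence over the whole cell population gate.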 Conditions: S. cerevisiae AGP1-GFP strain, 3 h, at 10 µM.
Experiment [5] can be described thus: TOR pathway CIT2 reporter hit retest – S. cerevisiae, GFP fusion, cherry picks, mother/daughter gates, confirmation (AID 2274). To be noted: S. cerevisiae CIT2-GFP strain, flow cytometry, 3 h, at 10 µM, stronger effect = higher value.
Experiment [6] is described as follows: green-channel fluorescence artefact in S. cerevisiae – s288c strain, artefact control for yeast TOR pathway GFP screen, dose response (AID 2757;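 active = fluorescence span over the dose series, or activity score, above about 33, limit read from the data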;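 also: thousands of bead-calibrated equivalent soluble fluorophore molecules from median cell fluorescence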). To be noted: 520 nm autofluorescence, flow cytometry, 3 h, at 33 µM, stronger effect = higher value, zero means same as solvent-only cells.
Where [7] appears, read: measured here: daughter cell gate.
Where [8] appears, read: measured here: mother cell gate.
Setting [9] is: measured here: mother cell gate response.
Setting [10] is: measured here: daughter cell gate response.

Some of the results follow. Calls of active or inactive are those of the source.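 The calls were made as follows, unless noted: active = GFP response above 150% of the DMSO level; inconclusive = fewer than 70 events counted for a yeast strain; inactive = the rest.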

On to `Cc1nn2c(NCc3ccccn3)c3c(nc2c1-c1ccccc1)CCC3`, for which the GFP response vs DMSO in experiment [1] was 106% (inactive); in experiment [1] (setting [7]) it was 85.7%; in experiment [1] (setting [8]), 93.7%; in experiment [3], 120% (inactive). Further, the GFP response relative to DMSO in experiment [2] was 132% (inactive); in experiment [2] (setting [9]) it was 114%. Moreover, the GFP response, % of DMSO in experiment [4] is 103% (inactive); in experiment [5], 100% (inactive); in experiment [5] (setting [7]), 95.8%; in experiment [5] (setting [8]), 85.9%.
With `CCn1c(/C=C/c2ccc([N+](=O)[O-])o2)nc2ccccc2c1=O`, the GFP response vs DMSO in experiment [1] was 144% (inactive); in experiment [1] (setting [7]) it was 143%; in experiment [1] (setting [8]), 135%; in experiment [3] it was 418% (active). Besides, the GFP response relative to DMSO in experiment [2] was 347% (active); in experiment [2] (setting [10]), 336%; in experiment [2] (setting [9]), 334%. Also, the GFP response, % of DMSO is 131% (inactive) in experiment [4], 278% (active) in experiment [5], 289% in experiment [5] (setting [7]) and 251% in experiment [5] (setting [8]). In addition, the fluorescence change (kMESF span) in experiment [6] is 108 (active).
For the compound `Cc1ccc(C(C(=O)NC2CCCCC2)N(CCCN2CCOCC2)C(=O)c2snc(C(N)=O)c2N)cc1` (stereo not drawn), the GFP response vs DMSO in experiment [1] was 101% (inactive); in experiment [1] (setting [7]), 102%; in experiment [1] (setting [8]) it was 102%; in experiment [3] it was 99.5% (inactive). Besides, the GFP response relative to DMSO in experiment [2] is 105% (inactive); in experiment [2] (setting [10]) it was 102%; in experiment [2] (setting [9]), 104%. Further, the GFP response, % of DMSO is 104% (inactive) in experiment [4], 102% (inactive) in experiment [5], 98.3% in experiment [5] (setting [7]) and 103% in experiment [5] (setting [8]).
`COc1ccc(C(=O)NC(=S)NNC(=O)CCc2ccccc2)cc1`: the GFP response vs DMSO in experiment [1] was 106% (inactive); in experiment [1] (setting [7]), 104%; in experiment [1] (setting [8]), 106%; in experiment [3], 116% (inactive). In addition, the GFP response relative to DMSO in experiment [2] is 188% (active); in experiment [2] (setting [10]) it was 173%; in experiment [2] (setting [9]) it was 189%. The GFP response, % of DMSO in experiment [4] was 87.7% (inactive); in experiment [5] it was 101% (inactive); in experiment [5] (setting [7]), 104%; in experiment [5] (setting [8]) it was 93.3%. Further, in experiment [6], the fluorescence change (kMESF span) was 0.3 (inactive).
Consider `COc1ccccc1NC1=C(Cl)C(=O)N(c2ccccc2)C1=O`, for which the GFP response vs DMSO in experiment [1] is 103% (inactive); in experiment [1] (setting [7]) it was 103%; in experiment [1] (setting [8]), 103%; in experiment [3], 103% (inactive). For the same compound, the GFP response relative to DMSO is 93.7% (inactive) in experiment [2], 92% in experiment [2] (setting [10]) and 94.1% in experiment [2] (setting [9]). Also, the GFP response, % of DMSO is 97% (inactive) in experiment [4], 103% (inactive) in experiment [5], 105% in experiment [5] (setting [7]) and 101% in experiment [5] (setting [8]).
Regarding `O=C1C=CC(=O)N1c1ccc(N2CCCCC2)cc1`, the GFP response vs DMSO in experiment [1] is 75.5% (inactive); in experiment [1] (setting [7]), 86.8%; in experiment [1] (setting [8]) it was 63.8%; in experiment [3] it was 87.8% (inactive). The values for the GFP response relative to DMSO in experiment [2], in experiment [2] (setting [10]) and in experiment [2] (setting [9]) were 220% (active), 99.2% and 218%, respectively. Besides, the GFP response, % of DMSO was 79.9% (inactive) in experiment [4], 104% (inactive) in experiment [5], 97.2% in experiment [5] (setting [7]) and 89% in experiment [5] (setting [8]). The fluorescence change (kMESF span) in experiment [6] is 0.41 (inactive).
Consider `O=C(/C=C/Sc1ncn[nH]1)c1ccc(Cl)cc1`, for which the GFP response vs DMSO was 106% (inactive) in experiment [1], 106% in experiment [1] (setting [7]), 99.8% in experiment [1] (setting [8]) and 114% (inactive) in experiment [3]. For the same compound, the GFP response relative to DMSO in experiment [2] is 213% (active); in experiment [2] (setting [10]), 198%; in experiment [2] (setting [9]), 214%. Moreover, the GFP response, % of DMSO was 89.5% (inactive) in experiment [4], 110% (inactive) in experiment [5], 108% in experiment [5] (setting [7]) and 104% in experiment [5] (setting [8]). Further, the fluorescence change (kMESF span) in experiment [6] was 2.12 (inactive).
For the compound `CCCc1cc(NCc2ccccn2)n2nc(C)c(-c3ccccc3)c2n1`, the GFP response vs DMSO in experiment [1] was 108% (inactive); in experiment [1] (setting [7]), 88%; in experiment [1] (setting [8]) it was 91.2%; in experiment [3] it was 143% (inactive). The GFP response relative to DMSO was 172% (active) in experiment [2] and 148% in experiment [2] (setting [9]). Further, the GFP response, % of DMSO in experiment [4] is 107% (inactive); in experiment [5], 92.6% (inactive); in experiment [5] (setting [7]) it was 81.7%; in experiment [5] (setting [8]), 77.3%.
Turning to `Nc1ccccc1SC(C[N+](=O)[O-])c1ccccc1` (stereo not drawn), the GFP response vs DMSO was 93.3% (inactive) in experiment [1], 96.3% in experiment [1] (setting [7]), 87.6% in experiment [1] (setting [8]) and 112% (inactive) in experiment [3]. The figures for the GFP response relative to DMSO in experiment [2], in experiment [2] (setting [10]) and in experiment [2] (setting [9]) were 173% (active), 170% and 169%, respectively. Moreover, the GFP response, % of DMSO is 112% (inactive) in experiment [4], 92.2% (inactive) in experiment [5], 100% in experiment [5] (setting [7]) and 81.8% in experiment [5] (setting [8]). In addition, in experiment [6], the fluorescence change (kMESF span) was 0.62 (inactive).
For the compound `CCOC(=O)c1ccc2nc(Nc3nc4ccc(F)cc4s3)sc2c1`, the GFP response vs DMSO in experiment [1] is 99.6% (inactive); in experiment [1] (setting [7]), 98.1%; in experiment [1] (setting [8]) it was 99.3%; in experiment [3], 101% (inactive). The GFP response relative to DMSO in experiment [2] is 101% (inactive); in experiment [2] (setting [10]) it was 97.5%; in experiment [2] (setting [9]), 102%. For the same compound, the GFP response, % of DMSO was 105% (inactive) in experiment [4], 103% (inactive) in experiment [5], 103% in experiment [5] (setting [7]) and 103% in experiment [5] (setting [8]).
Consider `Cc1[nH]c(-c2ccccn2)nc(=S)c1Cl`, for which the GFP response vs DMSO in experiment [1] was 106% (inactive); in experiment [1] (setting [7]), 98.1%; in experiment [1] (setting [8]) it was 95.8%; in experiment [3], 118% (inactive). Besides, the GFP response relative to DMSO in experiment [2] is 303% (active); in experiment [2] (setting [10]), 215%; in experiment [2] (setting [9]), 266%. In addition, the GFP response, % of DMSO in experiment [5] was 107% (inactive); in experiment [5] (setting [7]), 115%; in experiment [5] (setting [8]) it was 91.5%.
As for `O=C1Oc2ccccc2C(=O)/C1=C/c1ccccc1O`, the GFP response vs DMSO in experiment [1] was 91.3% (inactive); in experiment [1] (setting [7]), 89.3%; in experiment [1] (setting [8]), 80.2%; in experiment [3], 105% (inactive). Moreover, the figures for the GFP response relative to DMSO in experiment [2], in experiment [2] (setting [10]) and in experiment [2] (setting [9]) were 394% (active), 246% and 373%, respectively. Moreover, the GFP response, % of DMSO in experiment [4] is 91% (inactive); in experiment [5], 79.8% (inactive); in experiment [5] (setting [7]), 91.7%; in experiment [5] (setting [8]) it was 67.7%. The fluorescence change (kMESF span) in experiment [6] was 0.71 (inactive).
With `O=C(Nc1cc(F)c(Br)cc1F)c1ccc(Cl)cc1`, the GFP response vs DMSO is 99.3% (inactive) in experiment [1], 93.3% in experiment [1] (setting [7]), 87.2% in experiment [1] (setting [8]) and 106% (inactive) in experiment [3]. In experiment [2], the GFP response relative to DMSO is 97.7% (inactive). For the same compound, the GFP response, % of DMSO was 98.8% (inactive) in experiment [4], 103% (inactive) in experiment [5], 94% in experiment [5] (setting [7]) and 94.9% in experiment [5] (setting [8]).
As to `CN(C)c1ccc(/C=C/c2ccc3ccccc3[n+]2C)cc1`, the GFP response vs DMSO in experiment [1] is 95.3% (inactive); in experiment [1] (setting [7]), 90%; in experiment [1] (setting [8]), 88.7%; in experiment [3], 107% (inactive). In addition, the GFP response relative to DMSO in experiment [2] is 98.7% (inactive). For the same compound, the figures for the GFP response, % of DMSO in experiment [4], in experiment [5] and in experiment [5] (setting [8]) were 89.5% (inactive), 107% (inactive) and 95.5%, respectively.
With `Cc1ccc(NC(=O)c2ccc(Cl)c(N3C(=O)C=CC3=O)c2)cc1`, the GFP response vs DMSO is 86.1% (inactive) in experiment [1], 69.8% in experiment [1] (setting [8]) and 129% (inactive) in experiment [3]. Besides, the results for the GFP response relative to DMSO in experiment [2] and in experiment [2] (setting [9]) were 217% (active) and 186%, respectively. For the same compound, the GFP response, % of DMSO was 97.1% (inactive) in experiment [4] and 84.9% (inactive) in experiment [5].
Take `Cc1ccc(/C=C/c2ccc(N(C)C)cc2)[n+](C)c1`: the GFP response vs DMSO in experiment [1] is 101% (inactive); in experiment [1] (setting [7]) it was 94.2%; in experiment [1] (setting [8]), 93.8%; in experiment [3], 133% (inactive). In addition, the GFP response relative to DMSO in experiment [2] was 119% (inactive). Further, the GFP response, % of DMSO is 103% (inactive) in experiment [4], 121% (inactive) in experiment [5], 121% in experiment [5] (setting [7]) and 110% in experiment [5] (setting [8]).
